According to PubChem BioAssay:
Active and inactive are the calls of the source.

Columns and labels:
Lefty1 = Lefty1 binders on small-molecule microarrays, primary screen, biochemical, small-molecule microarray, 635/667 nm fluorescence (AID 1139); conditions: small-molecule microarray binding, fluorescence 635/667; higher = more signal
[1] = system: wheat germ agglutinin (Triticum aestivum), Alexa647-labelled; test: wheat germ agglutinin binders on compound microarrays, profiling panel, artefact control for SMM control-protein annotation, biochemical, small-molecule microarray, 635/667 nm fluorescence (AID 1140); conditions: WGA-A647 binding, 635 nm fluorescence, higher = more signal;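 also: score merges 667 nm feature emission with signal to noise over triplicate slides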
[2] = molecular target: Luciferin 4-monooxygenase (Photinus pyralis) (UniProt P08659); test: firefly luciferase enzyme inhibitors, primary screen, biochemical, luminescence, purified enzyme, 2006 set (AID 1141); conditions: SteadyGlo luminescence, 30 min, higher = more signal, called active from +8 up or from −8 down;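 also: cell-free assay with purified firefly luciferase at 100 ng per well in PBS; test concentration not given here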
Luciferin 4-monooxygenase (Photinus pyralis), sequence (P08659 whole entry, looked up): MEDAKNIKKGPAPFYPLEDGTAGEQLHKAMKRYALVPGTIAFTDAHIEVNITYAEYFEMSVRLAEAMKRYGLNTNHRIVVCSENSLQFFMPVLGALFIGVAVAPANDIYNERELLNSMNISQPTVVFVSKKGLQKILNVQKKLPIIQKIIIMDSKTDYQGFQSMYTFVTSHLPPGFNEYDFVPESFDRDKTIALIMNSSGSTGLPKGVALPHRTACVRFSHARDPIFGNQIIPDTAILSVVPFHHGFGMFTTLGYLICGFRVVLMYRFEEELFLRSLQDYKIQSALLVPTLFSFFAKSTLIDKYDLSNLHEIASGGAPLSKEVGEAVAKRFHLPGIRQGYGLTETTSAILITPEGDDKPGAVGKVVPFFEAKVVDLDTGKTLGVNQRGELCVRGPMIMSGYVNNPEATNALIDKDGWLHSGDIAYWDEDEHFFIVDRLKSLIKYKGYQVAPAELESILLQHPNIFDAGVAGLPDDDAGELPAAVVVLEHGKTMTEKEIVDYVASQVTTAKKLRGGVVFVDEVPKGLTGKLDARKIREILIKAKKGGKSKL

[3] = system: Wnt5a (protein binding on small-molecule microarray); test: Wnt5a binders on small-molecule microarray, primary screen, biophysical, 635/667 nm fluorescence (AID 1142); conditions: 635 nm fluorescence, higher = more signal;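 also: fluorescence read at 667 nm with signal to noise per printed feature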
[4] = cell viability in Huh7 cells, primary screen, cytotoxicity control for HCV replication inhibitor project, CellTiter-Glo luminescence, basal, 48 h (AID 1143); conditions: Huh7 HCV replicon, higher = more signal, called active from +8 up or from −8 down;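 also: Huh7 hepatoma cells carrying a hepatitis C replication reporter with no stimulus; test concentration not given here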
[5] = CREB reporter modulators without forskolin, primary screen, cell-based, PC12, CRE-LacZ reporter, unstimulated (AID 1145); conditions: no forskolin, luminescence, 4.5 h, higher = more signal, called active from +8 up or from −8 down
[6] = CREB reporter modulators under forskolin, primary screen, cell-based, PC12, CRE-LacZ reporter, forskolin-stimulated (AID 1146); conditions: luminescence, 4.5 h, higher = more signal, called active from +8 up or from −8 down;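 also: PC12 cells with 6xCRE LacZ reporter stimulated by forskolin 10 µM; beta-galactosidase reporter signal reflecting CREB driven transcription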
[7] = molecular target: Streptavidin (Streptomyces avidinii) (UniProt P22629); test: streptavidin binders on small-molecule microarray, primary screen, artefact control for SMM compound annotation, biophysical, 635/667 nm fluorescence (AID 1147); conditions: streptavidin binding, higher = more signal;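 also: signal reflects streptavidin binding to arrayed compounds as a control protein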
Streptavidin (Streptomyces avidinii), sequence (P22629 whole entry, looked up): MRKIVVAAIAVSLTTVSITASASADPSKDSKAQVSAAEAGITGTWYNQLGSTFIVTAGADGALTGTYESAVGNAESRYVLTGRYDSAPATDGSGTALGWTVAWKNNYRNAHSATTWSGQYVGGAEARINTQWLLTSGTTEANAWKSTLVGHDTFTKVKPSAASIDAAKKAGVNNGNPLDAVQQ

[8] = small-molecule binders of probe aInhba, primary screen, biochemical, small-molecule microarray, 635/667 nm fluorescence (AID 1148); conditions: higher = more signal;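 also: score merges 667nm spot fluorescence with signal-to-noise for antibody binding to printed compounds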
Torsin-1A (Homo sapiens) [9] = molecular target: Torsin-1A (Homo sapiens) (UniProt O14656); test: torsin A binders from cell lysate, primary screen, small-molecule microarray, wild-type, 635/667 nm (AID 1149); conditions: COS7 hTOR1A-WT lysate, 635 nm fluorescence, higher = more signal
Torsin-1A (Homo sapiens), sequence (O14656 whole entry, looked up): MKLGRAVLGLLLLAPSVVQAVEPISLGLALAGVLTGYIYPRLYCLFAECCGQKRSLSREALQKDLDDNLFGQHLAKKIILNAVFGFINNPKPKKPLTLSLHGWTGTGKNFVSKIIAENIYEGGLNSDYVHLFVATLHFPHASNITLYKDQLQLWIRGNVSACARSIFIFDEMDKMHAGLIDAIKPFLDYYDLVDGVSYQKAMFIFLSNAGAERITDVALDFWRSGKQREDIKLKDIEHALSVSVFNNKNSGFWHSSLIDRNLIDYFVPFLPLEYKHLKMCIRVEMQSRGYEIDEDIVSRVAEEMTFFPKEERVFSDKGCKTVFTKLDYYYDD

Torsin-1A (Homo sapiens) [10] = molecular target: Torsin-1A (Homo sapiens) (UniProt O14656); test: small-molecule binders of mutant TOR1A in lysate, primary screen, cell lysate, small-molecule microarray, COS7 lysate, 635/667 nm fluorescence (AID 1150); conditions: COS7 hTOR1A mutant lysate, 635 nm fluorescence, higher = more signal;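 also: score pools 667 nm emission and signal to noise measuring lysate protein binding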
[11] = system: Sonic hedgehog protein (Shh); test: small-molecule binders of Shh protein, primary screen, biochemical, small-molecule microarray, 635/667 nm fluorescence (AID 1151); conditions: small-molecule microarray binding, 635 nm fluorescence; higher = more signal;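 also: Shh protein binding to compounds spotted on small-molecule microarray slides; score combines spot fluorescence intensity with signal-to-noise across triplicate slides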
[12] = E. coli DRC41 culture turbidity changes, primary screen, E. coli filamentation inducer project, strain DRC41, OD650, 48 h (AID 1152);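 also: E. coli MC1000 strain DRC41 lacking acrAB efflux pump and sulA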; conditions: E. coli DRC41 (acrAB sulA), higher = more signal, called active from +8 up or from −8 down
[13] = small-molecule binders of probe aLefty1, primary screen, biochemical, small-molecule microarray, 635/667 nm fluorescence (AID 1153); conditions: higher = more signal;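 also: score merges spot fluorescence with signal-to-noise ratio from the scanned slide images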
[14] = PSAC antagonists in infected red cells, primary screen, cell-based, P. falciparum Indochina, OD700, 1 h (AID 1154); conditions: P. falciparum Indochina infected RBC osmotic lysis, higher = more signal, called active from +8 up or from −8 down
[15] = PSAC antagonists in infected red cells, primary screen, cell-based, P. falciparum Indochina, OD700, 2 h (AID 1155);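 also: lysis reports solute entry through the parasite surface anion channel PSAC; channel blockers reduce lysis of infected cells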; conditions: P. falciparum Indochina infected erythrocytes, osmotic lysis OD700; higher = more signal, called active from +8 up or from −8 down
[16] = osmotic lysis modulators in infected erythrocytes, primary screen, PSAC antagonist project, cell-based, P. falciparum Indochina, OD700, 3 h (AID 1156); conditions: higher = more signal, called active from +8 up or from −8 down
[17] = PSAC antagonists in infected red cells, primary screen, cell-based, P. falciparum Indochina, OD700, 18 h (AID 1157); conditions: P. falciparum Indochina infected erythrocytes, osmotic lysis OD700, 18 h; higher = more signal, called active from +8 up or from −8 down
[18] = modulators of S6 phosphorylation in cells, primary screen, cell-based, A549, cytoblot, luminescence, serum-stimulated (AID 1158); conditions: A549 phospho-S6 cytoblot, 5 h, higher = more signal;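 also: serum-stimulated A549 lung adenocarcinoma cells; signal is phosphorylated S6 detected by cytoblot immunostaining with HRP secondary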
[19] = molecular target: NADPH oxidase 2 (Homo sapiens) (UniProt P04839); test: NOX2-dependent H2O2 signal modulators, primary screen, NOX inhibitor project, cell-based, HEK293-NOX2, PMA-stimulated, Amplex Red fluorescence (AID 1159); conditions: 45 min, higher = more signal, called active from +8 up or from −8 down; also: test concentration not given here
NADPH oxidase 2 (Homo sapiens), sequence (P04839 whole entry, looked up): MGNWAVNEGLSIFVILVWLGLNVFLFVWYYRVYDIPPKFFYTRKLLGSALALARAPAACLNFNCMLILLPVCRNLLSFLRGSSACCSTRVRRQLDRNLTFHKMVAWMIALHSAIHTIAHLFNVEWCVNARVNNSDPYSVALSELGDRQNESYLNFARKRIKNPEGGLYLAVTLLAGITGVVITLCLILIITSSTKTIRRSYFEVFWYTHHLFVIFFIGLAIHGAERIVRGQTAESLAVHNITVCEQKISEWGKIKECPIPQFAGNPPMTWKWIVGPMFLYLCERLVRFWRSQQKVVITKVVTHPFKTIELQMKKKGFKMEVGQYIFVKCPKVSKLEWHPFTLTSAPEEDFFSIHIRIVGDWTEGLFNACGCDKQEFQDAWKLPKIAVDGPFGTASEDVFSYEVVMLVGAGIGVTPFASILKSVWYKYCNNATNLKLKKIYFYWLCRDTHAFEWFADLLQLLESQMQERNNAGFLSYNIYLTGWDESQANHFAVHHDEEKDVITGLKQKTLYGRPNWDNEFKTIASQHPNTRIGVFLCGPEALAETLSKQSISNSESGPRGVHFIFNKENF

Row | SMILES | composite z-score (Lefty1) | composite z-score [1] | z-score [2] | composite z-score [3] | z-score [4] | z-score [5] | z-score [6] | composite z-score [7] | composite z-score [8] | composite z-score (Torsin-1A (Homo sapiens) [9]) | composite z-score (Torsin-1A (Homo sapiens) [10]) | composite z-score [11] | z-score [12] | composite z-score [13] | z-score [14] | z-score [15] | z-score [16] | z-score [17] | z-score [18] | z-score [19]
1 | C=C(CCCC)/C(=C/C[C@H](OC(=O)c1ccncc1)c1ccc(CO)o1)c1cnc2ccccc2c1 | 1.38 | 1.28 | -2.94 (inactive) | 0.216 | -0.807 (inactive) | 3.77 (inactive) | -1.24 (inactive) | 0.783 | 0.212 | 0.378 | 0.324 | 1.95 | 0.822 (inactive) | 0.301 | 7.89 (inactive) | -0.0845 (inactive) | 1.04 (inactive) | -1.01 (inactive) | -0.367 | 2.49 (inactive)
2 | C=CCOC(=O)[C@H]1[C@@H]2C(=O)O[C@@H](c3ccccc3)[C@@H](c3ccccc3)N2[C@@H](c2ccc(OCCOC(=O)[C@H]3C[C@H]4C(=O)N5CCC[C@H]5C(=O)N4[C@H]3c3cccc(OCCO)c3)cc2)[C@]12C(=O)Nc1ccccc12 | 0.628 | 0.828 | -1.23 (inactive) | 0.135 | -2.03 (inactive) | 1.22 (inactive) | -0.378 (inactive) | -0.0186 | -0.0849 | 0.292 | 1.54 | 1.18 | 1.18 (inactive) | -0.106 | 5.04 (inactive) | 1.7 (inactive) | -0.158 (inactive) | 0.741 (inactive) | -0.0338 | 2.26 (inactive)
3 | C=CCC(OC(C)=O)[C@@H]1[C@@H](N(Cc2ccc(-c3ccccc3)cc2)C(=O)c2ccc(-c3ccccc3)cc2)c2cc(OCCCO)ccc2N1C(=O)c1ccc(-c2ccccc2)cc1 (stereo not given in full) | -0.418 | 0.0316 | -1.15 (inactive) | 0.144 | 0.534 (inactive) | -0.0247 (inactive) | -0.426 (inactive) | 0.222 | 0.0439 | 0.276 | 0.0533 | 0.107 | 2.03 (inactive) | -0.0088 | 0.568 (inactive) | 0.712 (inactive) | -0.181 (inactive) | 0.0154 (inactive) | 0.531 | 0.844 (inactive)
4 | COCCCNC(=O)[C@@]1(CCS(=O)(=O)c2ccccc2)N=C(c2ccc(OCCCO)cc2)O[C@H]1c1ccccc1CN=[N+]=[N-] | 0.578 | 1.24 | -0.888 (inactive) | 0.671 | -5.36 (inactive) | 2.57 (inactive) | -1.7 (inactive) | 1.41 | 0.358 | -0.183 | 0.186 | 0.744 | 2.33 (inactive) | 1.03 | 23.5 (active) | 4.65 (inactive) | 2.25 (inactive) | 0.425 (inactive) | 3.83 | 0.439 (inactive)
5 | C=C1C=C(Br)C2(OCCCO2)[C@H]2OC12 (stereo not given in full) | 0.743 | -0.903 | -0.914 (inactive) | -0.093 | 0.15 (inactive) | 0.199 (inactive) | 0.676 (inactive) | 0.61 | -0.128 | 0.639 | 0.495 | 0.411 | 0.659 (inactive) | -0.147 | -0.14 (inactive) | 0.146 (inactive) | -0.334 (inactive) | -0.12 (inactive) | -0.281 | 0.868 (inactive)
6 | CC(C)NC(=O)[C@@H]1c2ccccc2C(=O)N(Cc2cc(F)cc(C(F)(F)F)c2)[C@H]1c1ccc(CO)cc1 | -1.89 | -1.21 | -0.758 (inactive) | -0.0581 | 0.142 (inactive) | -0.529 (inactive) | -1.08 (inactive) | -0.95 | -0.329 | -0.479 | -0.0988 | -0.72 | 1.39 (inactive) | -0.113 | 2.06 (inactive) | 0.391 (inactive) | 1.47 (inactive) | 0.178 (inactive) | 0.161 | 0.146 (inactive)
7 | C=CCNC(=O)[C@@H]1[C@H]2C(=O)O[C@H](c3ccccc3)[C@H](c3ccccc3)N2[C@H](c2ccc(O)cc2)[C@@]12C(=O)Nc1ccccc12 | 0.52 | 0.567 | -1.03 (inactive) | 0.154 | -2.84 (inactive) | -0.348 (inactive) | -1.3 (inactive) | -0.171 | -0.218 | -0.0795 | -0.264 | 1.05 | 1.88 (inactive) | -0.22 | 3.11 (inactive) | 0.87 (inactive) | 0.253 (inactive) | 0.983 (inactive) | 0.686 | -0.00775 (inactive)
8 | CC(=O)NCCCC[C@@H]1NC(=O)[C@@H]2C[C@H](C(=O)O)[C@H](c3cccc(OCCO)c3)N2C1=O | 1.42 | 0.795 | -1.16 (inactive) | 0.45 | -0.533 (inactive) | 0.151 (inactive) | -0.741 (inactive) | 0.397 | -0.0403 | 0.911 | 0.903 | 2.12 | 0.733 (inactive) | -0.138 | 0.495 (inactive) | 0.373 (inactive) | -1.49 (inactive) | 0.0814 (inactive) | 0.264 | -1.16 (inactive)
